A selection: hits, their analogues and other compounds. The true share with any hit is near 3%.
aSyn 5UTR inh – 5' untranslated region of α-synuclein, MLPCN primary screen; alpha-synuclein 5'UTR reporter, inhibitor activity; hit rate 0.82% among 300,000; inhibition, % (tested at 7.5 µM); in the data active = inhibition above about 60%; inconclusive = no clear call, values can overlap the other calls;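 note: H4 neuroglioblastoma cells stably carrying SNCA 5'UTR luciferase fusion; 0% = DMSO wells and 100% = positive control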
KLF5 inhibitor – kruppel-like factor 5 inhibition. inhibition, % at 5 µM. hit rate 0.23% among 290,000. DLD-1 KLF5 promoter-luciferase reporter, luminescence;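 active = inhibition above a per-plate limit of that plate's mean compound inhibition plus 3 SD, cut at about 60% in these data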;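 note: 0% = DMSO wells and 100% = LY294002 at 200 µM; higher means less KLF5 promoter-driven luciferase light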
IEC-6 tox – counter-screen for KLF5 inhibitors: cytotoxicity in IEC-6 cells; IEC-6 cytotoxicity, luminescence viability; inhibition, % at 5 µM; hit rate 0.78% among 290,000;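 note: 0% = plate median of test compound wells and 100% = cytotoxic reference compound wells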
CSC inhib – blocks cancer stem cells | inhibition, % at 7.5 µM | hit rate 1.1% among 300,000 | cancer stem cell-like cells viability, luminescence; in the data active = inhibition above about 75%; inconclusive = no clear call, values can overlap the other calls; tested in HMLE shEcad cells
SKKanGAS inh – inhibitors of SKKanGAS S. pyogenes growth in kanamycin (SK-promoter or general growth effect); hit rate 1.3% among 300,000; BacTiter-Glo, 6 h; inhibition, % at 7.5 µM;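 active = mean replicate score, as percent of positive control median, at least 50; inconclusive = mean below 50 but one replicate at or above 50; inactive = mean and every replicate below 50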;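 note: strain carries kanamycin resistance gene driven by streptokinase promoter and grows in 40 µg/ml kanamycin; loss of luminescence reflects streptokinase promoter inhibition or plain growth inhibition; 0% = median of DMSO wells and 100% = positive control at its reference dose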
IEC-6 cytotox cf – confirmation of cytotoxic compounds in rat IEC-6 intestinal epithelial cells; hit rate 63% among 1,900; IEC-6 rat intestinal epithelial viability, luminescence; inhibition, % at 5 µM; AID 1907; shares compounds with IEC-6 tox;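 note: 0% = vehicle and 100% = reference cytotoxic drug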
Starred values were filed as active, the others as inactive; ? = inconclusive; · = no result shown. Cut-off read from the data, not from the text of the source, unless noted: active = inhibition above about 22%; inactive = the rest.

SMILES	aSyn 5UTR inh	KLF5 inhibitor	IEC-6 tox	CSC inhib	SKKanGAS inh	IEC-6 cytotox cf
CCOC(=O)N1CCN(c2nc(N(c3ccccc3)c3ccccc3)nc(-n3ccnc3)n2)CC1	12.6	-10.9	-1.5	29.1	43.0	·
Cc1ccc(Nc2nc(N)nc(-c3oc4ccccc4c3C)n2)cc1	91.1*	58.1	83.1*	40.1	7.9	79.4*
CC(=O)/C(C#N)=C1\NC(=O)C(Cc2ccccc2)S1 (stereo not given)	-20.4	9.6	75.9*	-11.6	6.4	51.4*
Cc1ccc(C)c(S(=O)(=O)N2CCN(C(=O)c3cccn3C)CC2)c1	-3.4	·	·	-1.4	-12.4	·
Cc1ccc(NC(=S)NNC(=O)c2ccccc2OC(F)F)cc1	-86.7	0.0	28.0*	-0.2	-1.1	11.2
CCOC(=O)c1c(NC(=S)N2CCOCC2)sc2c1CCN(C(=O)OCC)C2	-53.0	-35.3	5.4	53.9	5.1	·
O=C(CNc1cccc([N+](=O)[O-])c1)N/N=C/c1ccc([N+](=O)[O-])o1	-10.3	-14.0	-1.2	-0.1	3.9	·
Cc1ccc2nc(-c3ccc(NC(=S)NC(=O)C(C)C)cc3)sc2c1	-207.7	-66.5	-1.9	5.3	-0.5	·
O=C(c1ccccc1)c1c2c(cc3sc4ccccc4[n+]13)-c1cccc3cccc-2c13	·	-9.4	39.1*	63.7	·	17.8
CCC(=O)OCCNc1cc(Sc2nc3ccccc3[nH]2)c2nonc2c1[N+](=O)[O-]	·	24.5	53.6*	26.9	·	4.9
CCOc1ccc(C(C)=O)cc1Cn1c(=O)oc2ccccc21	28.3	14.2	11.1	-5.7	-0.4	·
CN1CCc2c(sc(NC(=O)c3ccc([N+](=O)[O-])o3)c2C(N)=O)C1	85.5*	34.0	100.6*	43.8	20.2	87.9*
CCOc1ccc2nc(NC(=O)c3ccoc3C)sc2c1	29.9	-20.0	26.0*	-18.2	91.0*	36.4*
CN(C)CCCN1C(=O)c2cccc3c([N+](=O)[O-])ccc(c23)C1=O	·	10.2	38.8*	37.8	·	26.9*
CCN(CC)CCNC(=O)c1ccc(NC(=O)c2ccccc2-c2ccc(C(F)(F)F)cc2)cc1	-27.1	-2.4	-2.7	14.2	1.3	·
O=C(CSCc1ccc(Cl)cc1)Nc1ccc(S(=O)(=O)N2CCOCC2)cc1	8.9	-15.1	0.0	2.4	-23.9	·
O=C1CCCc2cc3c(cc21)CC1(C3)Cc2cc3c(cc2C1)C(=O)CCC3	-38.6	17.0	31.7*	64.5	16.8	35.3*
Nc1nn(-c2ccccc2)c(N)c1N=Nc1cccc(F)c1	-57.2	-35.9	77.0*	51.1	2.7	59.0*
CC(C)Oc1ccc(CNC(=O)Cn2ccc3cc(S(=O)(=O)N4CCCC4)ccc32)cc1	-1.6	-12.6	-9.3	-1.5	2.7	·
c1ccc(Nc2nc(-c3cccnc3)cs2)nc1	-39.3	-185.1	-4.7	1.1	-11.0	·
N#Cc1c(NC(=O)c2ccc([N+](=O)[O-])o2)sc2c1CCC2	-106.7	-33.7	38.9*	24.5	-4.0	16.0
OC1(c2ccccc2)c2ccccc2-c2ncccc21 (stereo not given)	-20.0	2.7	6.2	-9.6	5.0	·
CCN(CC)CCCNC1=C(Cl)C(=O)c2ccccc2C1=O	76.1*	-2.6	88.1*	106.6*	11.1	77.0*
BrC(=C\c1ccccc1)/C=N/n1cnnc1	-36.1	20.4	74.9*	·	7.8	25.6*
COCCNC(=O)C(c1ccc(F)cc1)N(Cc1cccs1)C(=O)CCC(=O)Nc1ccccn1 (stereo not given)	-9.8	9.0	-8.9	-7.0	-5.0	·
SMILES	aSyn 5UTR inh	KLF5 inhibitor	IEC-6 tox	CSC inhib	SKKanGAS inh	IEC-6 cytotox cf
CCOC(=O)c1c(C)[nH]c(C(=O)N/N=C/c2ccc(OC)c(OC)c2)c1C	-8.8	35.8	61.8*	44.2	-2.4	48.9*
Cc1ccccc1-c1nc(-c2cccnc2)no1	-226.6	-38.0	4.6	2.5	-16.7	·
CS(=O)(=O)N1N=C(c2cccs2)CC1c1ccc(Cl)o1 (stereo not given)	-36.8	-46.3	-2.3	-0.1	4.4	·
NC(=S)N/N=C/c1ccc(C(F)(F)F)cc1	-8.4	19.2	39.2*	12.0	-4.4	18.3
O=C(c1ccc2c3c(cccc13)CC2)C1CCCN(Cc2cccnc2)C1 (stereo not given)	13.4	12.6	3.0	·	-11.6	·
CC(C)NC1=C(Cl)C(=O)c2ccccc2C1=O	-91.2	-52.2	44.3*	31.2	1.5	16.5
Cc1ccc(NC(=O)c2ccc3c(c2)OCCO3)cc1	22.2	-43.4	6.2	4.1	-2.4	·
